Potency and outcome data for eight compounds are collected here from PubChem BioAssay (NCATS).

Records with an inconclusive call do not appear. Calls of active or inactive are those of the source. Unless noted, calls come from the whole dose curve; as a rule, active = well fitted curve in the direction sought with a large enough effect; inconclusive = small, poorly fitted or top-dose-only effect, or another doubt; inactive = no such curve, though single readings can be large; an effect the other way counts as inactive or inconclusive. Residues, ends and D or L forms follow the SMILES beside them. *: point of attachment. Cbz = O=C(OCc1ccccc1)*

The target of assay [1] is Glutathione peroxidase 1 (Homo sapiens) (UniProt P07203). As to the kind of experiment: Primary qHTS Assay for Inhibitors of Recombinant Selenoprotein Glutathione Peroxidase 1 (GPX1) (AID 1845191). Note: nearly all actives have a fitted effect of over 65% in size. Put shortly: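 Recombinant GPX1 (10 nM final) was preincubated with compound for 30 min at room temperature, then reacted with 1 mM GSH, 0.5 mM CHP, 0.5 mM NADPH and 100 nM glutathione reductase; NADPH fluorescence (340/450 nm) was read at 0 and 15 min.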

Assay [2] deals with Phospholipid hydroperoxide glutathione peroxidase GPX4 (Homo sapiens) (UniProt P36969). The assay can be described thus: Primary qHTS Assay for Inhibitors of Recombinant Selenoprotein Glutathione Peroxidase 4 (GPX4) (AID 1845192). Note: nearly all actives have a fitted effect of over 65% in size. Put shortly:
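GR-coupled readout: 100 nM GR, 1 mM GSH, 0.5 mM NADPH; NADPH fluorescence (ex 340/em 450 nm) read at t=0 and after 15 min RT. GPX4 200 nM, preincubated 30 min with compound; substrate 0.5 mM CHP.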
For orientation: Quantitative high-throughput screening tests each substance at several concentrations.

A short description of assay [3]: Quantitative High-Throughput drug screen in 47 multiple myeloma cell lines against the NCATS MIPE library collection: FR4_PLB cell viability assay (AID 1918924; note: nearly all actives have a fitted effect of over 35% in size; note: potency is the fitted concentration of half-maximal effect). Put shortly:
(§1)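 CellTiter-Glo luminescence (ATP) after 48 h compound exposure, 37C/5% CO2; 500 cells/well; MIPE 4.0 approved/investigational drugs pinned in; DMSO = 100%, media only = 0% viability.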

Assay [4] in a line: Quantitative High-Throughput drug screen in 47 multiple myeloma cell lines against the NCATS MIPE library collection: Delta47_JCRB cell viability assay (AID 1918925; note: nearly all actives have a fitted effect of over 45% in size; note: potency is the fitted concentration of half-maximal effect). Put shortly:
(§2)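 Viability readout: CellTiter-Glo luminescence following 5 min room-temperature incubation with reagent. Prior exposure: 48 h, 37C, humidified 5% CO2, 500 cells per well.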

A short description of assay [5]: Quantitative High-Throughput drug screen in 47 multiple myeloma cell lines against the NCATS MIPE library collection: EJM_DSMZ cell viability assay (AID 1918926; note: nearly all actives have a fitted effect of over 30% in size; note: potency is the fitted concentration of half-maximal effect). In outline:
as §2

The nature of assay [6]: Quantitative High-Throughput drug screen in 47 multiple myeloma cell lines against the NCATS MIPE library collection: AMO1_DSMZ cell viability assay (AID 1918927; note: nearly all actives have a fitted effect of over 30% in size; note: potency is the fitted concentration of half-maximal effect). In outline:
as §2

Assay [7] can be described thus: Quantitative High-Throughput drug screen in 47 multiple myeloma cell lines against the NCATS MIPE library collection: ARP1_JJKsccF8 cell viability assay (AID 1918928; note: nearly all actives have a fitted effect of over 40% in size; note: potency is the fitted concentration of half-maximal effect). Put shortly: (§3)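 Myeloma cells, 500 per well, were exposed to MIPE 4.0 drugs by pin transfer for 48 h at 37 °C, 5% CO2. Viability was read as ATP luminescence with CellTiter-Glo, normalised to DMSO-only (100%) and medium-only (0%) wells.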

The nature of assay [8]: Quantitative High-Throughput drug screen in 47 multiple myeloma cell lines against the NCATS MIPE library collection: ARD_JJKsccE7 cell viability assay (AID 1918929; note: potency is the fitted concentration of half-maximal effect). Put shortly: as §2
A short description of assay [9]: Quantitative High-Throughput drug screen in 47 multiple myeloma cell lines against the NCATS MIPE library collection: Karpas620_DSMZ cell viability assay (AID 1918959). Note: nearly all actives have a fitted effect of over 30% in size. Note: potency is the fitted concentration of half-maximal effect. Put shortly: as §1
Assay [10] has as its target Luciferin 4-monooxygenase (Photinus pyralis) (UniProt P08659). The assay can be described thus: Primary firefly luciferase (FLuc) qHTS assay for identification of artifact compounds. (AID 1845220). Note: nearly all actives have a fitted effect of over 60% in size. Put shortly:
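In this counter-screen for luciferase artifacts, test compounds met substrate (10 uM each luciferin and ATP) before 10 nM enzyme started the reaction. Light output was measured 5 min later.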

A short description of assay [11]: Primary fluorescence-based thiol-reactive (MSTI) qHTS assay for identification of artifact compounds. (AID 1845221).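 Note: series mostly up to about 54 µM; thiol-reactive compounds lower the probe fluorescence signal; nearly all actives have a fitted effect of over 65% in size.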 In outline: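 qHTS titration of compound; 4 uM MSTI, PBS pH 7.4, 2% DMSO; 1 h RT, dark; fluorescence 525/598 nm; normalized to Acetyl-MSTI and MSTI; 4-parameter Hill fit.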
For assay [12], the system named is Nanoluciferase (engineered Oplophorus gracilirostris luciferase). The assay can be described thus: Primary Nanoluciferase (NLuc) qHTS assay for identification of artifact compounds. (AID 1845222).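 Note: NLuc secreted into diluted conditioned medium of S16 cells; series mostly up to about 54 µM.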 In outline:
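Using secreted nanoluciferase in S16 culture medium (0.22 um filtered, 1:55 dilution), compounds were preincubated 15 min at RT. Signal was generated with Nano-Glo reagent (1:100) over 5 min.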

Assay [13] is described as follows: Primary redox qHTS assay for identification of artifact compounds. (AID 1845223). In outline:
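Amplex Red (25 uM) and HRP (250 mU/mL) in HBSS, with compounds for 15 min, then 250 uM DTT for 30 min, room temperature, dark. Fluorescence 525/598 nm read; normalized to DMSO and 10 uM DA3003; Hill fit.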

The nature of assay [14]: Quantitative High-Throughput drug screen in 47 multiple myeloma cell lines against the NCATS MIPE library collection: KMM1_JCRB cell viability assay (AID 1918960). Note: nearly all actives have a fitted effect of over 30% in size. Note: potency is the fitted concentration of half-maximal effect. Put shortly: as §3
Assay [15] can be described thus: NCATS anti-infectives library activity on the primary C. elegans qHTS viability assay (AID 1745855; calls by dose curve). Put shortly:
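Viability is taken from GFP fluorescence of PE254-GFP-FLuc C. elegans imaged by laser cytometry over 7 days. Ten L1 worms per well grow at 21 °C on TOP10 E. coli capsules with titrated compound; levamisole marks toxicity.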

Assay [16] can be described thus: Viability counterscreen for antagonist of constitutive androstane receptor (CAR) against the NCATS DSHEA and TCM libraries (AID 1794837).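 Note: compound exposure lasted 24 h before viability reading.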 In outline:
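HepG2-CYP2B6-hCAR cells, 2,500/well, were exposed 24 hr at 37C to substances together with 48 uM CITCO (final). Viability was read as CellTiter-Fluor fluorescence (Ex/Em 405/540 nm) after 1 hr.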
For orientation: A counterscreen serves to expose hits that act by an unwanted route or on another target.

Assay [17] is described as follows: Viability counterscreen for agonist of constitutive androstane receptor (CAR) against the NCATS DSHEA and TCM libraries (AID 1794838).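 Note: HepG2 cells with CYP2B6 reporter and hCAR plus 0.75 µM PK11195 antagonist.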 Put shortly:
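HepG2-CYP2B6-hCAR cells (2,500/well) treated 24 h at 37C with compounds plus 0.75 uM PK11195; viability read by CellTiter-Fluor fluorescence, Ex/Em 405/540 nm.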

For assay [18], the target named is Nuclear receptor subfamily 1 group I member 3 (Homo sapiens) (UniProt Q14994). The assay can be described thus: Primary qHTS for agonist of constitutive androstane receptor (CAR) against the NCATS DSHEA and TCM libraries (AID 1794839).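 Note: HepG2 cells expressing human CAR with a CYP2B6 reporter plus PK11195 antagonist.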 In outline:
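HepG2-CYP2B6-hCAR cells, 2,500/well, attached 5 h, then dosed with 0.75 µM PK11195 (final) for 24 h at 37 °C. Luciferase luminescence read (ONE-Glo); CellTiter-Fluor viability (Ex/Em 405/540 nm) in same wells; CITCO positive control.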

Assay [19] is described as follows: HepG2 viability counterscreen (readout 2: ATP content) against the NCATS DSHEA and TCM libraries (AID 1794840). In outline: (§4)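 HepG2 cells, 1,000/well, attached ~4 h, then exposed ~24 h at 37C to substances. Protease activity read by fluorescence of 25 uM GF-AFC (Ex/Em 380/510 nm) after 30 min; ATP then by CellTiter-Glo luminescence.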
A short description of assay [20]: HepG2 viability counterscreen (readout 1: protease activity) against the NCATS DSHEA and TCM libraries (AID 1794841).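 Note: cells exposed to compounds for about 24 h before the protease read.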 Put shortly:
as §4

Sequence of Glutathione peroxidase 1 (Homo sapiens) (P07203 whole entry, looked up): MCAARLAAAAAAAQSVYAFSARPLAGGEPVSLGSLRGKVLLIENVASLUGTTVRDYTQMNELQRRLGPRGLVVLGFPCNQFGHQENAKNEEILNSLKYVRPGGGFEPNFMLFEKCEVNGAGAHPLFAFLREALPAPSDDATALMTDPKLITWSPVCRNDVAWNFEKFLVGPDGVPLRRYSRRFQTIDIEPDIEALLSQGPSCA
Sequence of Phospholipid hydroperoxide glutathione peroxidase GPX4 (Homo sapiens) (P36969 whole entry, looked up): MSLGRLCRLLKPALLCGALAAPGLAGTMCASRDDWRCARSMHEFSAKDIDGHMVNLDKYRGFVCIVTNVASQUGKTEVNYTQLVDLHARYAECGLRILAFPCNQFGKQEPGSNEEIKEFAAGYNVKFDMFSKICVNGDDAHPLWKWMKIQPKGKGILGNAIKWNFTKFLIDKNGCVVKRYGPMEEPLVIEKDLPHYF
Sequence of Nuclear receptor subfamily 1 group I member 3 (Homo sapiens) (Q14994 whole entry, looked up): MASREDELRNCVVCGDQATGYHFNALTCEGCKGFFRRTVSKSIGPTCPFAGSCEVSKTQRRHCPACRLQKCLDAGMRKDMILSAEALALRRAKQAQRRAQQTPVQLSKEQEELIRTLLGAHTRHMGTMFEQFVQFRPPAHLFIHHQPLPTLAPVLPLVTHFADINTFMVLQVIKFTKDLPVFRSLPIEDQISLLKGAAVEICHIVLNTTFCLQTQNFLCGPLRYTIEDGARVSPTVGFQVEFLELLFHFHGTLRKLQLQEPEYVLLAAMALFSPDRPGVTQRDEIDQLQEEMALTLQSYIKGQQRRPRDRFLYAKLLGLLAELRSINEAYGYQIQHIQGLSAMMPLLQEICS

Regarding `COc1cc2c(cc1OC)[C@@H]1C(=O)c3ccc4c(c3O[C@@H]1CO2)C=CC(C)(C)O4`, the Potency entry in [1] and in [2] was “inactive” in each case. For the same compound, the Potency is 4180 nM (active) in [3]; 10.5 nM (active) in assay [4]; 8330 nM (active) in assay [5]; 93.5 nM (active) in [6]; 59 nM (active) in assay [7]; 23.5 nM (active) in assay [8]. The Potency in [9] is 33.2 nM (active).

Turning to `FC(F)(F)c1ccc(Nc2nc3ccc(Oc4ccnc(-c5ncc(C(F)(F)F)[nH]5)c4)cc3[nH]2)cc1`, the Potency result in assay [1], in assay [2], in [10], in [11] and in assay [13] was “inactive” each time. Moreover, in [12], the outcome was inactive. The Potency is 18700 nM (active) in [3]; 16600 nM (active) in assay [6]; 20900 nM (active) in assay [7]; 14800 nM (active) in assay [8]; 26400 nM (active) in assay [9]; 18700 nM (active) in [14].

Consider `c1cncc(CN2CCC(n3ncc4c(N5CCOCC5)nc(-c5ccc6[nH]ccc6c5)nc43)CC2)c1`, for which the Potency result in assay [1], in assay [2], in assay [10], in assay [11], in assay [13] and in assay [9] was “inactive” in each case. Moreover, the call in [12] was inactive. The Potency is 4690 nM (active) in assay [3], 743 nM (active) in assay [4], 5900 nM (active) in assay [5] and 3320 nM (active) in assay [7].

Consider `C[C@@H](Cc1cc2c(c(C(N)=O)c1)N(CCCO)CC2)NCCOc1ccccc1OCC(F)(F)F`, for which the Potency entry in [1], in assay [2], in assay [10], in assay [11], in assay [13] and in [3] was “inactive” in each case. Besides, the Potency entry in [5], in [6] and in [7] was “inactive” in each case. In addition, in assay [12], the outcome was inactive.

Regarding `FC(F)c1nc2ccccc2n1-c1nc(N2CCOCC2)nc(N2CCOCC2)n1`, the Potency result in assay [1], in assay [2], in assay [10], in assay [11] and in [13] was “inactive” throughout. The compound was called inactive in [12]. In addition, the Potency in assay [3] was 743 nM (active); in [4], 66.2 nM (active); in assay [5], 743 nM (active); in assay [6], 209 nM (active); in assay [7], 166 nM (active).

With `CC(C)C[C@@H](C=O)NC(=O)[C@H](CC(C)C)NC(=O)[C@H](CC(C)C)NC(=O)OCc1ccccc1` (Cbz-Leu-Leu-Leu-aldehyde), the Potency entry in [15] and in [2] was “inactive” in each case. For the same compound, the Potency is 590 nM (active) in assay [3]; 105 nM (active) in [4]; 833 nM (active) in assay [5]; 105 nM (active) in assay [6]; 105 nM (active) in assay [8]; 148 nM (active) in assay [9]. The Potency in assay [14] was 83.3 nM (active).

`COc1ccc(C(C)=O)c(O)c1`: the compound was classed as inactive in assay [16], in assay [17], in assay [18], in [19] and in assay [20]. The Potency entry in [3], in assay [4], in assay [5], in assay [6], in [7] and in [9] was “inactive” each time. Also, the Potency result in assay [14] was “inactive”.

On to `CN(C)c1ccc(C(=O)NCCCCCCC(=O)NO)cc1`, for which the Potency entry in [15], in assay [1] and in assay [2] was “inactive” throughout. Besides, the Potency in [3] is 132 nM (active); in assay [4], 590 nM (active); in assay [5], 1870 nM (active); in [6] it was 235 nM (active); in assay [7], 743 nM (active); in assay [8], 332 nM (active). Also, the figures for the Potency in [9] and in assay [14] were 743 nM (active) and 105 nM (active), respectively.
